Laboratory results from PubChem BioAssay AID540300 (National Center for Advancing Translational Sciences (NCATS), 2011).
Some of the results follow. The source made the active and inactive calls. Calls follow the shape of the dose curve; as a rule, active = well fitted curve in the direction sought with a large enough effect; inconclusive = small, poorly fitted or top-dose-only effect, or another doubt; inactive = no such curve, though single readings can be large or run the other way.

Assay: Inhibitors of DNA Polymerase Beta: Hit Validation in Klenow Fragment Assay
Conditions: Klenow exo- polymerase counter-screen, fluorescent DNA substrate; series mostly up to 57.1 µM
Source text: The base excision repair system in human cells is a target for therapeutic modulation of the response to irradiation treatment and DNA-damaging drugs. A key enzyme in this system is the bi-functional DNA polymerase known as DNA polymerase beta (pol b). […] Using an integrated approach involving discovery of small molecule probes for pol b via qHTS and validation by crystallography and kinetics along with cell-based validation experiments, we will test the hypothesis that base excision repair can be strategically modulated in human cells by targeting pol b. Thus, we anticipate the pol b-specific probes emerging from this research will serve as starting points in the development of clinical agents for use in down regulation of DNA base excision repair during therapeutic interventions against cancer. After the completion of the qHTS against the Molecular Libraries Small Molecular Repository (MLSMR), cherry picked compounds were re-affirmed in the primary qHTS pol beta assay and further characterized in several follow-up assays. An E. coli Klenow exo- fragment assay was used as a counter screen assay. The Klenow exo- fragment is a large protein fragment of DNA polymerase which lack exonuclease activity. Measuring compounds activity against the Klenow exo- fragment helps identifying promiscuous compounds. […] NIH Chemical Genomics Center [NCGC] NIH Molecular Libraries Probe Centers Network [MLPCN] MLPCN Grant: MH090863-01 Assay Submitter (PI): Samuel Wilson, National Institute of Environmental Health Sciences (NIEHS), NIH Assay Submitter (PI): Samuel Wilson, National Institute of Environmental Health Sciences (NIEHS), NIH
A stepwise description of the 1536-well assay is shown as described in primary assay. Three microliters of reagents (buffer in column 3 and 4 as negative control and 5nM Klenow enzyme in columns 1, 2, and 5-48) will be dispensed into 1,536-well black solid-bottomed plate. Compounds (23nl) will be transferred via Kalypsys pin tool equipped with 1536-pin array (10nl slotted pins, V&P Scientific, San Diego, CA). The plates will then be incubated for 15 min at room temperature, and 1 µl substrate of tripartate ds DNA (50nM final concentration) will be added to start the reaction and kinetically read twice at 0 min and 10 min on ViewLux reader.

| SMILES | outcome |
| --- | --- |
| COc1cc([C@H](Cc2ccccc2)NC(C)=O)oc(=O)c1 | inactive |
| Cc1ccc(C(=O)Oc2coc(CSc3nnc(NC(=O)c4cccs4)s3)cc2=O)cc1C | inactive |
| COc1ccc(Cc2nnc(NC(=O)Cc3cccs3)s2)cc1 | inactive |
| CCOc1ccccc1/C=c1\sc2nc(-c3ccco3)nn2c1=O | inactive |
| O=C(c1cc2c(s1)CCC2)N1CCN(c2ccccc2)CC1 | inactive |
| Cc1c(CC(=O)N2CCN(C(=O)C3COc4ccccc4O3)CC2)c(=O)oc2c(O)c(O)ccc12 (stereo not given) | inactive |
| Cc1c(CCC(=O)O)c(=O)oc2c(C)c(OCc3ccccc3Cl)ccc12 | inactive |
| O=C(CN1CCN(S(=O)(=O)c2cc(Cl)ccc2Cl)CC1)c1ccc(O)c(O)c1 | inactive |
| Cc1ccc2nc(-c3ccncc3)cc(C(=O)Nc3ccc(OC(F)F)cc3)c2c1 | inactive |
| O=C(Nc1ccc(S(=O)(=O)Nc2nccs2)cc1)c1cc(-c2ccncc2)nc2ccccc12 | inactive |
